Assay results published in PubChem BioAssay (NCATS).
Inconclusive results are not listed. The source made the active and inactive calls. The call rests on the fitted dose curve; in most records, active means well fitted inhibition curve with a large enough effect; inconclusive means small, poorly fitted or top-dose-only effect; inactive means flat fitted curve, though single readings scatter.

Assay: P-glycoprotein substrates identified in KB-8-5-11 adenocarcinoma cell line, qHTS therapeutic library screen (AID 1346987); further: nearly all actives have a fitted effect of over 65% in size
Details: KB-8-5-11 (P-gp overexpressing) viability, CellTiter-Glo, 72 h; series mostly up to 44.5 µM; activity change, negative = cytotoxicity: at the top concentration
Procedure, shortened: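 Steps: plate 500 KB-8-5-11 cells/well in DMEM + 10% FCS (colchicine removed); pin compounds in dose-response; incubate 72 h, 37 degree C, 5% CO2; add CellTiter-Glo, 5 min; read luminescence.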
On the % scale 0 is the no-effect control and ±100 the full control effect; potency means the concentration at half of the fitted maximal effect.

Row | Structure (SMILES) | activity change, negative = cytotoxicity | outcome | Potency
1 | C=CCSSSCC=C | -19.4% (inactive) |  | 
2 | O=C(C1CC1)N1CC[C@@H](Cc2n[nH]c(=O)n2-c2ccc(-c3ccc4occc4c3)cc2)C1 |  | inactive [at 17.3 µM] | 
3 | CC1(C)CC2C3=CCC4C5(C)CCC(OC6OC(CO)C(O)C(OC7OC(CO)C(O)C(OC8OC(CO)C(O)C(OC9OC(COC%10OC(CO)C(O)C(O)C%10O)C(O)C(O)C9O)C8O)C7O)C6O)C(C)(C)C5CCC4(C)C3(C)CCC2(C(=O)O)CC1O (centres undefined) | -1.4% [at 9.29 µM] (inactive) |  | 
4 | CC1(C)CC[C@]2(C(=O)O)CC[C@]3(C)C(=CCC4[C@@]5(C)C[C@@H](O)[C@H](O)C(C)(C)C5CC[C@]43C)[C@@H]2[C@@H]1O (some centres undefined) | -3.96% [at 17.3 µM] (inactive) |  | 
5 | O=C(/C=C/c1ccc(O)cc1)OCC1=CC2OC(=O)C3=CO[C@@H](O[C@@H]4O[C@H](CO)[C@@H](O)[C@H](O)[C@H]4O)[C@H]1[C@@H]32 (some centres undefined) |  | inactive [at 17.3 µM] | 
6 | C=CC1C(O[C@@H]2O[C@H](CO)[C@@H](O)[C@H](O)[C@H]2O)OC=C(C(=O)OC)C1CC(=O)O (some centres undefined) |  | inactive [at 17.3 µM] | 
7 | C/C=C(\C)C(=O)OC[C@H]1O[C@H](O[C@H]2O[C@H](CO)[C@@H](OC(=O)/C(C)=C/C)[C@H](O)[C@H]2O[C@@H]2O[C@H](CO)[C@@H](O)[C@H](O)[C@H]2O)[C@H](O[C@@H]2O[C@H](CO)[C@@H](O)[C@H](O)[C@H]2O)[C@@H](O)[C@@H]1O |  | inactive [at 9.29 µM] | 
8 | COc1ccc([C@H]2Cc3cccc(O)c3C(=O)O2)cc1 | -3.39% (inactive) |  | 
9 | C#C[C@]1(O)CC[C@H]2[C@@H]3CCC4=C/C(=N/O)CC[C@@H]4[C@H]3CC[C@@]21CC |  |  | 5.8 µM (active)
